# PubChem BioAssay (NCATS)
# “And” between values parts separate entries of the source, which are not always exact repeats. Equal values may be shown once. Records with an inconclusive call do not appear. Unmarked numbers belong to inactive results. The source made the active and inactive calls. Calls come from the whole dose curve; as a rule, active = well fitted inhibition curve with a large enough effect; inconclusive = small, poorly fitted or top-dose-only effect; inactive = flat fitted curve, though single readings scatter.
# Assays:
# FAB9 = test: qHTS profiling for inhibitors of Plasmodium falciparum proliferation (AID 504749); conditions: P. falciparum in erythrocytes, SYBR Green DNA, 72 h; series mostly up to 28.7 µM
# Procedure, shortened: (§1)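 Infected RBCs, 0.3% parasitemia/2.5% Hct final; cpd 72 h, 37 C, 5% CO2; lysis buffer with saponin/triton/SYBR Green I, o/n RT dark; FI 485/535; norm. to artemisinin (0.29 uM) and DMSO.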
# GB4 = test: as above; conditions: P. falciparum in erythrocytes, SYBR Green DNA, 72 h; series mostly up to 28.7 µM
# Procedure, shortened: as §1
# HB3 = test: as above; conditions: P. falciparum in erythrocytes, SYBR Green DNA, 72 h; series mostly up to 28.7 µM
# Procedure, shortened: as §1
# ICS = test: as above; conditions: P. falciparum in erythrocytes, SYBR Green DNA, 72 h; series mostly up to 28.7 µM
# Procedure, shortened: as §1
# JCK = test: as above; conditions: P. falciparum in erythrocytes, SYBR Green DNA, 72 h; series mostly up to 28.7 µM
# Procedure, shortened: as §1
# N140 = test: as above; conditions: P. falciparum in erythrocytes, SYBR Green DNA, 72 h; series mostly up to 28.7 µM
# Procedure, shortened: as §1
# P93_24 = test: as above; conditions: P. falciparum in erythrocytes, SYBR Green DNA, 72 h; series mostly up to 28.7 µM
# Procedure, shortened: as §1
# P94_40 = test: as above; conditions: P. falciparum in erythrocytes, SYBR Green DNA, 72 h; series mostly up to 28.7 µM
# Procedure, shortened: as §1
# PAD = test: as above; conditions: P. falciparum in erythrocytes, SYBR Green DNA, 72 h; series mostly up to 28.7 µM
# Procedure, shortened: as §1
# PC15 = test: as above; conditions: P. falciparum in erythrocytes, SYBR Green DNA, 72 h; series mostly up to 28.7 µM
# Procedure, shortened: as §1
# PC26 = test: as above; conditions: P. falciparum in erythrocytes, SYBR Green DNA, 72 h; series mostly up to 28.7 µM
# Procedure, shortened: as §1
# PC49 = test: as above; conditions: P. falciparum in erythrocytes, SYBR Green DNA, 72 h; series mostly up to 28.7 µM
# Procedure, shortened: as §1
# SC27B = test: as above; conditions: P. falciparum in erythrocytes, SYBR Green DNA, 72 h; series mostly up to 28.7 µM
# Procedure, shortened: as §1
# TAB109 = test: as above; conditions: P. falciparum in erythrocytes, SYBR Green DNA, 72 h; series mostly up to 28.7 µM
# Procedure, shortened: as §1
# TAB113 = test: as above; conditions: P. falciparum in erythrocytes, SYBR Green DNA, 72 h; series mostly up to 28.7 µM
# Procedure, shortened: as §1
# TAB165 = test: as above; conditions: P. falciparum in erythrocytes, SYBR Green DNA, 72 h; series mostly up to 28.7 µM
# Procedure, shortened: as §1
# W2 = test: as above; conditions: P. falciparum in erythrocytes, SYBR Green DNA, 72 h; series mostly up to 28.7 µM
# Procedure, shortened: as §1
# CRL-7250 = normal cell line; test: Cytotoxic Profiling of Annotated Libraries Using Quantitative High-Throughput Screening (AID 1296008); conditions: Five cell lines viability, CellTiter-Glo ATP luminescence, 48-72 h; max response: active compounds read low; for max response: % is set by controls: 0 for no effect and ±100 for the full control effect
# Procedure, shortened: (§2)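 Cytotoxicity was measured as CellTiter-Glo ATP luminescence, read after 10 min at room temperature. Compound treatment of the cells lasted 48 or 72 hr at 37 degrees Celsius in a qHTS format.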
# HEK293 = test: as above; conditions: Five cell lines viability, CellTiter-Glo ATP luminescence, 48-72 h; max response: active compounds read low
# Procedure, shortened: as §2
# HaCat = test: as above; conditions: Five cell lines viability, CellTiter-Glo ATP luminescence, 48-72 h; max response: active compounds read low
# Procedure, shortened: as §2
# Note: nearly all actives have a fitted effect of over 60% in size.
# Potency is the fitted concentration of half-maximal effect.
smiles,measurement,setting,value
c1ccc2nc(N3CCNCC3)ccc2c1,Potency,FAB9,inactive
same,Potency,GB4,inactive
same,Potency,HB3,inactive
same,Potency,ICS,inactive
same,Potency,JCK,inactive
same,Potency,N140,inactive
same,Potency,P93_24,inactive
same,Potency,P94_40,inactive
same,Potency,PAD,inactive
same,Potency,PC15,inactive
same,Potency,PC26,inactive
same,Potency,PC49,inactive
same,Potency,SC27B,inactive
same,Potency,TAB109,inactive
same,Potency,TAB113,inactive
same,Potency,TAB165,inactive
same,Potency,W2,inactive
same,max response,CRL-7250,-2.05%
same,max response,HEK293,-18%
same,max response,HaCat,-23.1%
COP(=O)(OC)C(O)C(Cl)(Cl)Cl (stereo unspecified),Potency,FAB9,inactive
same,Potency,HB3,inactive
same,Potency,JCK,inactive
same,Potency,N140,inactive
same,Potency,P93_24,inactive
same,Potency,P94_40,inactive
same,Potency,PAD,inactive
same,Potency,PC15,inactive
same,Potency,PC26,inactive
same,Potency,PC49,inactive
same,Potency,SC27B,inactive
same,Potency,TAB109,inactive
same,Potency,TAB113,inactive
same,Potency,TAB165,inactive
same,Potency,W2,4.26 µM (active)
same,max response,CRL-7250,3.85%
same,outcome,HEK293,inactive
same,outcome,HaCat,inactive
Sc1ccccc1Cl,max response,CRL-7250,1.34%
same,max response,HaCat,-3.98%
CCCCCCCCCCCC[N+](C)(C)CCOc1ccccc1,Potency,FAB9,7.94 µM (active)
same,Potency,GB4,5.36 µM (active)
same,Potency,HB3,6.31 µM (active)
same,Potency,ICS,2.24 µM (active)
same,Potency,JCK,12.6 µM (active)
same,Potency,N140,7.94 µM (active)
same,Potency,P93_24,4.47 µM (active)
same,Potency,P94_40,4.47 µM (active)
same,Potency,PAD,7.94 µM (active)
same,Potency,PC15,10 µM (active)
same,Potency,PC26,13.5 µM (active)
same,Potency,PC49,8.91 µM (active)
same,Potency,SC27B,7.08 µM (active)
same,Potency,TAB109,5.01 µM (active)
same,Potency,TAB113,4.47 µM (active)
same,Potency,TAB165,5.62 µM (active)
same,Potency,W2,3.79 µM (active)
same,Potency,CRL-7250,18.8 µM (active)
same,Potency,HEK293,8.41 µM (active)
same,Potency,HaCat,16.8 µM (active)
Cc1cccc(Cc2cnc[nH]2)c1C,max response,CRL-7250,-4.56%
same,max response,HaCat,-10%
CN(C)C(=S)SSC(=S)N(C)C,Potency,FAB9,6.31 µM (active)
same,Potency,GB4,2.13 µM (active)
same,Potency,HB3,1.26 µM (active)
same,Potency,ICS,0.891 µM (active)
same,Potency,JCK,8.91 µM (active)
same,Potency,N140,1.78 µM (active)
same,Potency,P93_24,2.51 µM (active)
same,Potency,P94_40,2 µM (active)
same,Potency,PAD,2 µM (active)
same,Potency,PC15,3.16 µM (active)
same,Potency,PC26,3.79 µM (active)
same,Potency,PC49,11.2 µM (active)
same,Potency,SC27B,6.31 µM (active)
same,Potency,TAB109,1.58 µM (active)
same,Potency,TAB113,3.98 µM (active)
same,Potency,TAB165,2.51 µM (active)
same,Potency,W2,0.849 µM (active)
same,Potency,CRL-7250,0.75 µM (active)
same,Potency,HEK293,0.944 µM (active)
CNC(=O)Oc1cccc2ccccc12,Potency,FAB9,inactive
same,Potency,HB3,inactive
same,Potency,JCK,inactive
same,Potency,N140,inactive
same,Potency,P94_40,12.6 µM (active)
same,Potency,PC49,inactive
same,Potency,SC27B,inactive
same,Potency,TAB109,inactive
same,Potency,TAB113,inactive
CN1CCc2cc(Cl)c(O)cc2[C@H]2c3ccccc3CC[C@@H]21,Potency,FAB9,inactive
same,Potency,JCK,inactive
same,Potency,PAD,inactive
same,Potency,PC15,inactive
same,Potency,PC49,inactive
same,Potency,TAB113,inactive
same,Potency,W2,4.78 µM (active)
same,max response,CRL-7250,-3.76%
same,outcome,HaCat,inactive
C[C@]12C=CC(=O)C=C1CC[C@@H]1[C@@H]2CC[C@@]2(C)[C@H]1CC[C@]2(C)O,Potency,FAB9,inactive
same,Potency,HB3,inactive
same,Potency,ICS,inactive
same,Potency,JCK,inactive
same,Potency,N140,inactive
same,Potency,P93_24,inactive
same,Potency,P94_40,inactive
same,Potency,PAD,inactive
same,Potency,PC15,inactive
same,Potency,PC49,inactive
same,Potency,SC27B,inactive
same,Potency,TAB109,inactive
same,Potency,TAB113,inactive
same,Potency,TAB165,inactive
same,Potency,W2,inactive
same,max response,CRL-7250,-25.8%
same,max response,HaCat,-43.5%
CC(Cc1ccccc1)NCc1ccccc1Cl (stereo unspecified),Potency,FAB9,inactive
same,Potency,HB3,inactive
same,Potency,JCK,inactive
same,Potency,PC15,inactive
same,Potency,PC49,inactive
same,Potency,SC27B,inactive
same,Potency,W2,5.36 µM (active)
same,max response,CRL-7250,-20.3%
same,max response,HaCat,-41.8%
CCOC(C(=O)OCCN(C)C)(c1ccccc1)c1ccccc1,max response,HEK293,-2.86%
CC(C)NCC(O)c1ccc(N)c(C#N)c1 (stereo unspecified),Potency,FAB9,inactive
same,Potency,GB4,inactive
same,Potency,HB3,inactive
same,Potency,ICS,inactive
same,Potency,JCK,inactive
same,Potency,N140,inactive
same,Potency,P93_24,inactive
same,Potency,P94_40,inactive
same,Potency,PAD,inactive
same,Potency,PC15,inactive
same,Potency,PC49,inactive
same,Potency,SC27B,inactive
same,Potency,TAB109,inactive
same,Potency,TAB113,inactive
same,Potency,TAB165,inactive
same,Potency,W2,inactive
same,max response,CRL-7250,3.52%
same,max response,HaCat,-0.104%
Oc1ccc2[nH]cc(CCCCN3CC=C(c4ccccc4)CC3)c2c1,Potency,FAB9,inactive
same,Potency,GB4,9.53 µM (active)
same,Potency,ICS,8.91 µM (active)
same,Potency,JCK,inactive
same,Potency,P93_24,11.2 µM (active)
same,Potency,PC26,13.5 µM (active)
same,Potency,TAB165,11.2 µM (active)
same,Potency,W2,5.36 µM (active)
same,max response,CRL-7250,4.19%
same,outcome,HaCat,inactive
Cc1nnc2n1-c1sc(CCc3ccc(CC(C)C)cc3)cc1C(c1ccccc1Cl)=NC2C (stereo unspecified),Potency,HEK293,7.5 µM (active)
Clc1ccc(C(OCCN2CCCCC2)c2ccccc2)cc1 (stereo unspecified),max response,HaCat,-5.7%
CC(C)(O)C(Cl)(Cl)Cl,Potency,FAB9,7.94 µM (active)
same,Potency,GB4,2.69 µM (active)
same,Potency,HB3,2 µM (active)
same,Potency,ICS,0.891 µM (active)
same,Potency,JCK,11.2 µM (active)
same,Potency,N140,2.51 µM (active)
same,Potency,P93_24,2.24 µM (active)
same,Potency,P94_40,2.51 µM (active)
same,Potency,PAD,3.55 µM (active)
same,Potency,PC15,2.24 µM (active)
same,Potency,PC26,8.49 µM (active)
same,Potency,PC49,7.08 µM (active)
same,Potency,SC27B,4.47 µM (active)
same,Potency,TAB109,3.16 µM (active)
same,Potency,TAB113,4.47 µM (active)
same,Potency,TAB165,1.78 µM (active)
same,Potency,W2,1.51 µM (active)
CC[n+]1c(-c2ccccc2)c2cc(N)ccc2c2ccc(N)cc21,Potency,FAB9,79.4 nM (active) and 89.1 nM (active)
same,Potency,GB4,75.7 nM (active) and 169 nM (active)
same,Potency,HB3,126 nM (active) and 316 nM (active)
same,Potency,ICS,44.7 nM (active) and 126 nM (active)
same,Potency,JCK,79.4 nM (active) and 282 nM (active)
same,Potency,N140,141 nM (active) and 316 nM (active)
same,Potency,P93_24,63.1 nM (active) and 158 nM (active)
same,Potency,P94_40,70.8 nM (active) and 355 nM (active)
same,Potency,PAD,199 nM (active) and 316 nM (active)
same,Potency,PC15,251 nM (active) and 891 nM (active)
same,Potency,PC26,1.51 µM (active) and 2.13 µM (active)
same,Potency,PC49,178 nM (active) and 316 nM (active)
same,Potency,SC27B,126 nM (active) and 355 nM (active)
same,Potency,TAB109,70.8 nM (active) and 158 nM (active)
same,Potency,TAB113,100 nM (active) and 316 nM (active)
same,Potency,TAB165,17.8 nM (active) and 224 nM (active)
same,Potency,W2,21.3 nM (active) and 37.9 nM (active)
same,Potency,CRL-7250,6.68 µM (active)
Oc1ccc([C@H]2CNCc3c2ccc(O)c3O)cc1O,outcome,HaCat,inactive
C[C@H](N)[C@H](O)c1ccc(O)c(O)c1,outcome,HaCat,inactive
CC#C[C@]1(O)CC[C@H]2[C@@H]3C[C@H](C)C4=CC(=O)CC[C@]4(C)[C@H]3CC[C@@]21C,outcome,HaCat,inactive
COc1ccc2c3c1O[C@H]1[C@@H](O)C=C[C@H]4[C@@H](C2)N(C)CC[C@@]341,Potency,HEK293,33.7 µM (active)
OC(c1ccccc1)(c1ccccc1)C1CCNCC1,Potency,FAB9,inactive
same,Potency,GB4,inactive
same,Potency,HB3,inactive
same,Potency,JCK,inactive
same,Potency,N140,inactive
same,Potency,P93_24,inactive
same,Potency,P94_40,inactive
same,Potency,PAD,inactive
same,Potency,PC26,inactive
same,Potency,SC27B,inactive
same,Potency,TAB109,inactive
same,Potency,TAB113,inactive
same,Potency,TAB165,inactive
same,Potency,W2,inactive
same,max response,CRL-7250,4.48%
same,max response,HaCat,-12.8%
